This note sets out measurements from PubChem BioAssay AID720514 (Broad Institute, 2013).

Molecules are shown by their SMILES. The whole screen tested about 2,100 compounds, of which about 300 (14%) were called active. Roughly 2% stayed inconclusive and do not appear here.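 Rule for the calls: active = every replicate test run called active, with the signal falling and half-maximal concentration within twice the top valid dose; inconclusive = the replicate test runs disagree in their calls; inactive = every test run inactive, including effects in the opposite direction.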 Not all results are given here. Entries with a potency or affinity are not part of this list.

This assay is described as follows: reduced cellular PGC1a acetyl-lysine signal – cell-based, cherry-picked samples, dose response (AID 720514).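 Note: 0% = neutral control wells and -100% = positive control wells; actives lower the acetylation signal so they count as inhibitors of PGC1a acetylation.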 Particulars: U2OS PGC1a acetylation, AlphaLISA, overnight; series mostly up to 19.5 µM; activity change, negative = inhibition: at the top concentration. In general terms: Alpha assays give light when donor and acceptor beads are brought close together.
On to `C[C@@H]1CN([C@@H](C)CO)C(=O)c2c(c3ccccc3n2C)-c2ccccc2CO[C@@H]1CN(C)C(=O)c1cc(Cl)cc(Cl)c1`, for which the “activity change, negative = inhibition” value was 84% (inactive). With `C[C@H](CO)N1C[C@H](C)[C@@H](CN(C)CC2CCCCC2)Oc2c(NC(=O)c3nc4ccccc4s3)cccc2C1=O`, the “activity change, negative = inhibition” value is -3.98% (inactive). On to `C[C@H]1CN([C@@H](C)CO)S(=O)(=O)c2ccc(C#CCN(C)C)cc2O[C@@H]1CN(C)Cc1ccc2c(c1)OCO2`, for which the “activity change, negative = inhibition” value was 63.7% (inactive). `C[C@H](CO)N1C[C@H](C)[C@H](CN(C)Cc2ccc(C(=O)Nc3ccccc3N)cc2)Oc2c(NC(=O)c3ccncc3)cccc2C1=O`: the “activity change, negative = inhibition” value was 66.6% [at 16 µM] (inactive). With `Nc1c(C(=O)c2ccccc2)sc2nsc(SCCN3CCCC3)c12` the figure was 56.7% (inactive); with `COc1ccc(S(=O)(=O)Nc2ccc3c(c2)C(=O)N([C@H](C)CO)C[C@H](C)[C@H](CN(C)S(=O)(=O)c2cn(C)cn2)OCCCC[C@@H](C)O3)cc1`, 39.9% [at 21 µM] (inactive). As to `COC(=O)C(Nc1ccccc1Cl)(c1cc(C)c(O)c(C)c1)C(F)(F)F` (stereo not given), the “activity change, negative = inhibition” value is 63.8% (inactive). Turning to `CC(C)(C)c1ccc(C(=O)c2c[nH]c(C(=O)NCc3cccnc3)c2)cc1`, the “activity change, negative = inhibition” value was 303% (inactive). With `CCN(CC)CCCn1c(=S)[nH]c2cc(Cl)ccc2c1=O` the figure was 119% (inactive); with `N#Cc1ccc(C(=O)CSc2nnc(-c3ccc(C(F)(F)F)cn3)s2)cc1`, 45.1% (inactive); with `O=C(CSc1nc2ccccc2c(=O)n1CC1CCCO1)N1CCN(c2ccccc2)CC1` (stereo not given), 30.9% (inactive). With `Cn1cc(-c2ccc(C(=O)NCc3cccc(Cl)c3)c3occc23)cn1`, the “activity change, negative = inhibition” value was 72.5% (inactive).

For `Cc1ccc2[nH]cc(C(=O)CN3CCN(c4ccccc4F)CC3)c2c1`, the “activity change, negative = inhibition” value was 58.1% (inactive).

As to `O=C(Nc1ccc(OCC(=O)N2CCC(Cc3ccccc3)CC2)cc1)c1ccco1`, the “activity change, negative = inhibition” value is 111% (inactive).

Turning to `COc1ccc(NC(=O)N2CCN(c3ccc([N+](=O)[O-])cc3)CC2)cc1`, the “activity change, negative = inhibition” value is 85.4% (inactive). Regarding `COc1ccc(C2C(C(=O)Nc3ccccc3)=C(C)Nc3nc(CCCO)nn32)cc1` (stereo not given), the “activity change, negative = inhibition” value was 69.2% (inactive). As to `CC1=CC(C)(C)N2C(=O)C3(SCC(=O)N3c3ccc(F)cc3)c3cc(C)cc1c32` (stereo not given), the “activity change, negative = inhibition” value is 65.8% (inactive). With `NC(=O)Cn1cc(C(=O)c2cccs2)c2ccccc21` the figure was 101% (inactive); with `C[C@@H]1CN([C@@H](C)CO)C(=O)c2c(c3ccccc3n2C)-c2ccccc2CO[C@@H]1CN(C)C(=O)c1ccc(F)cc1`, 154% [at 21 µM] (inactive); with `O=S(=O)(NCc1ccccc1Br)c1ccccc1Br`, 43.5% (inactive). Take `COCCN(C)Cc1nc(C(c2ccccc2)c2ccccc2)no1`: the “activity change, negative = inhibition” value is 41.6% (inactive). With `Cc1cc(C(F)(F)F)n(-c2nc(C(=O)NNS(=O)(=O)c3ccccc3[N+](=O)[O-])cs2)n1` the figure was 65.3% (inactive). As to `O=C(NCCC1=CCCCC1)c1coc(=O)c(Br)c1`, the “activity change, negative = inhibition” value is 27.7% (inactive).

As for `O=C(NCc1cccnc1)c1ccc(NC(=O)c2cccc([N+](=O)[O-])c2)cc1`, the “activity change, negative = inhibition” value is 327% (inactive). Consider `COc1cc(/C=C2\SC(=O)NC2=O)ccc1Oc1ccc([N+](=O)[O-])cn1`, for which the “activity change, negative = inhibition” value was 54% (inactive). The same measure for `COc1ccc(CN2CCn3ncc(C(=O)Nc4ccccc4)c3C2=O)cc1`: 30.6% (inactive); for `COc1ccc(C#Cc2c(-c3ccccc3)n(-c3ccccc3)c3ccc(CO)cc23)cc1`: 101% (inactive); for `CC12CCC(C1)C(C)(C)C2NS(=O)(=O)c1ccc(F)cc1` (stereo not given): 96.9% (inactive). Take `COc1ccc(NC(=O)c2sccc2SCc2cccc(C(F)(F)F)c2)cc1`: the “activity change, negative = inhibition” value was 93.2% (inactive). With `O=C(Cn1c(CN2CCCCC2)nc2ccccc2c1=O)Nc1ccccc1`, the “activity change, negative = inhibition” value was 59.2% (inactive). With `COc1ccc(Cn2nnnc2C(C(C)C)N(Cc2ccco2)Cc2cccs2)cc1` (stereo not given) the figure was 116% (inactive); with `COc1ccc(S(=O)(=O)N(C)CC(=O)Nc2cccc(C(C)=O)c2)cc1Cl`, 89.1% (inactive); with `COc1cccc(C(=O)/C=C/c2ccc(OCC#N)c(OC)c2)c1`, 44.8% [at 10 µM] (inactive). In the case of `COc1ccc(S(=O)(=O)NNC(=O)c2csc(-n3nc(C)cc3C(F)(F)F)n2)cc1`, the “activity change, negative = inhibition” value is 46.5% [at 10 µM] (inactive).

`COc1ccc(Nc2nnc(-c3ccc(C(=O)NCCO)cc3)c3ccccc23)cc1`: the “activity change, negative = inhibition” value is 89.6% (inactive).

Turning to `Cn1ncc(Cl)c1C(=O)Nc1sc2c(c1C(N)=O)CCC2`, the “activity change, negative = inhibition” value was 44.2% [at 10 µM] (inactive). With `N#Cc1cccc(C(c2nnnn2C2CCCC2)N2CCCCCC2)c1` (stereo not given), the “activity change, negative = inhibition” value is 81.4% (inactive). As for `Cc1c(C(=O)N2CCN(c3ccccn3)CC2)sc2ncnc(N3CCN(c4ccccc4)CC3)c12`, the “activity change, negative = inhibition” value is 34.3% (inactive). For `COc1cc(NC(=O)c2cccs2)c(OC)cc1NC(=O)CCC(=O)Nc1ccc2ncccc2c1`, the “activity change, negative = inhibition” value was 202% [at 10 µM] (inactive). Take `Cc1ccc(CC(=O)N2CCN(c3ccc([N+](=O)[O-])cc3)CC2)cc1`: the “activity change, negative = inhibition” value was 228% (inactive). On to `O=C(Nc1ccc(F)cc1F)N1CCCN(c2ccc([N+](=O)[O-])cn2)CC1`, for which the “activity change, negative = inhibition” value is 107% (inactive). In the case of `CS(=O)(=O)N(CC(=O)N1CCN(c2ccccc2)CC1)c1cccc(Br)c1`, the “activity change, negative = inhibition” value is 51.7% (inactive). Take `O=C(COc1ccc(Cl)cc1)NCCCNC(=O)c1cccnc1`: the “activity change, negative = inhibition” value is 238% [at 10 µM] (inactive). Turning to `Cc1ccc(OCC(=O)NCCCNC(=O)c2cccnc2)cc1C`, the “activity change, negative = inhibition” value was 201% [at 10 µM] (inactive). `Cc1cc2oc(=O)cc(CN3CCC(C)CC3)c2cc1C`: the “activity change, negative = inhibition” value is 50.6% (inactive). With `O=C(CN1CCC(n2nnc3ccccc32)CC1)NCc1cccs1` the figure was 118% (inactive); with `C=CCNC(=O)c1ccc(CN2CCC(Cc3ccccc3)CC2)cc1`, 29.6% (inactive). As for `Cc1cc(C(=O)NNS(=O)(=O)c2ccc(F)cc2)nn1C(C)(C)C`, the “activity change, negative = inhibition” value was 430% [at 10 µM] (inactive). On to `COc1cc(CN2[C@@H]3CNC[C@H]2C3c2ccc(-c3ccccc3)cc2)cc(OC)c1` (stereo not given in full), for which the “activity change, negative = inhibition” value was 44.3% (inactive).

Consider `COc1ccc(CCCNC(=O)C2(C)Cc3c(-c4ccc5c(c4)OCO5)ccnc3O2)cc1` (stereo not given), for which the “activity change, negative = inhibition” value is 25% (inactive).

In the case of `CCOc1ccc(NC2c3ccccc3C(=O)N2Cc2ccc3c(c2)OCO3)cc1` (stereo not given), the “activity change, negative = inhibition” value is 38.7% (inactive).

Consider `O=C(c1ccccc1Nc1ccc(SC(F)F)cc1)N1CCCCCC1`, for which the “activity change, negative = inhibition” value was 61.7% (inactive). In the case of `Cc1cccc(Nc2nnc(-c3ccc(C(=O)N4C[C@H]5C[C@H](C4)c4cccc(=O)n4C5)cc3)c3ccccc23)c1`, the “activity change, negative = inhibition” value is 64.7% (inactive). For the molecule `COC(=O)[C@H](Cc1ccccc1)N(C)S(=O)(=O)c1cccc(S(=O)(=O)N(C)[C@@H](Cc2ccccc2)C(=O)OC)c1`, the “activity change, negative = inhibition” value was 47.9% (inactive). On to `Cc1csc(NC(=O)NC2(C(F)(F)F)Oc3ccccc3O2)n1`, for which the “activity change, negative = inhibition” value was 85.6% [at 10 µM] (inactive).

In the case of `O=C(Nc1cccc(C(F)(F)F)c1)c1sc(Cl)nc1C(F)(F)F`, the “activity change, negative = inhibition” value is 62.9% (inactive). With `Cc1cccc(C)c1OC1(c2ccccc2)OC(=O)c2ccccc21` (stereo not given), the “activity change, negative = inhibition” value is 94.7% (inactive). Consider `O=C(CCn1nnc2ccccc21)Nc1nnc(Cc2ccccc2)s1`, for which the “activity change, negative = inhibition” value was 87.3% (inactive). For `O=S(=O)(NC12CC3CC(CC(C3)C1)C2)c1ccc(F)cc1`, the “activity change, negative = inhibition” value is 47.5% (inactive). Consider `O=C(CSc1nnc(Cn2cnc3ccccc32)o1)c1ccccc1`, for which the “activity change, negative = inhibition” value is 172% (inactive).
